Pol kappa inh-1: DNA polymerase kappa (human) inhibition; Q9UBT6; purified Pol kappa, fluorescent DNA synthesis assay, 10 min; Potency, µM (titrated, usually from 107 µM), for the others: at the top dose activity, negative = inhibition, most hits filed as inhibitors; hit rate 0.53% among 400,000; AID 588579; further: on the % scale 0 is the no-effect control and ±100 the full control effect
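10 nM Pol kappa preincubated 15 min at room temperature with compounds, then reaction started with substrate at 50 nM final. Fluorescence read kinetically at 0 and 10 min; buffer-only wells served as negative control.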
POLB inh: inhibitors of human DNA polymerase beta. Pol beta primer extension/strand displacement, fluorescence kinetic. Potency, µM (doses to about 114 µM), for the others: at the highest dose activity change, negative = inhibition, most hits filed as inhibitors. hit rate 1.3% among 340,000. AID 485314; further: on the % scale 0 is the no-effect control and ±100 the full control effect
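Human Pol beta at 10 nM; strand-displacement substrate 50 nM final. Compound exposure 15 min at room temperature before start, reaction 10 min at room temperature.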
FEN1 inhibitor: inhibitors of human flap endonuclease 1; hit rate 0.35% among 390,000; Recombinant FEN1 flap cleavage, fluorescence, 15 min; Potency, µM (top dose mostly 114 µM), inactives show at the highest dose activity change, negative = inhibition, actives largely listed as inhibitors; further: on the % scale 0 is the no-effect control and ±100 the full control effect; nearly all actives have a fitted effect of over 65% in size
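FEN1 at 10 nM, compound pretreatment for 15 min (room temperature), 50 nM final substrate to initiate; endpoint reads at 0 and 15 min; DMSO-only plates used as vehicle background.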
WRN inhibitor: blocks human WRN helicase; Q14191; WRN helicase unwinding, fluorescent forked duplex, kinetic; Potency, µM (titrated, usually from 114 µM), inactives show top-dose activity change, negative = inhibition, usual class: inhibitors; hit rate 0.46% among 360,000; further: on the % scale 0 is the no-effect control and ±100 the full control effect; nearly all actives have a fitted effect of over 55% in size
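Primary qHTS, 1536-well format. 20 nM WRN + compound, 15 min RT; start with 100 nM forked fluorophore/quencher duplex, 2 mM ATP (final); kinetic read ex 525/em 598 nm.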
Pol eta inh-1: DNA polymerase eta (human) inhibition. Q9Y253. recombinant Pol eta, fluorescent DNA replication assay. Potency, µM (titrated, usually from 114 µM), for the others: at the top dose activity change, negative = inhibition, actives largely listed as inhibitors. hit rate 1.2% among 390,000; further: on the % scale 0 is the no-effect control and ±100 the full control effect
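Pol eta at 10 nM preincubated with compounds 15 min at room temperature; reaction started with fluorescent substrate (50 nM final) and read kinetically at 0 and 10 min.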
Pol iota inh: blocks human DNA polymerase iota activity; Pol iota fluorescent replication assay, 10 min; Potency, µM (highest dose often 115 µM), for inactives: top-dose activity, negative = inhibition, hits mostly inhibitors; hit rate 1% among 390,000; AID 588590
Target sequence (Q9UNA4 whole entry, looked up): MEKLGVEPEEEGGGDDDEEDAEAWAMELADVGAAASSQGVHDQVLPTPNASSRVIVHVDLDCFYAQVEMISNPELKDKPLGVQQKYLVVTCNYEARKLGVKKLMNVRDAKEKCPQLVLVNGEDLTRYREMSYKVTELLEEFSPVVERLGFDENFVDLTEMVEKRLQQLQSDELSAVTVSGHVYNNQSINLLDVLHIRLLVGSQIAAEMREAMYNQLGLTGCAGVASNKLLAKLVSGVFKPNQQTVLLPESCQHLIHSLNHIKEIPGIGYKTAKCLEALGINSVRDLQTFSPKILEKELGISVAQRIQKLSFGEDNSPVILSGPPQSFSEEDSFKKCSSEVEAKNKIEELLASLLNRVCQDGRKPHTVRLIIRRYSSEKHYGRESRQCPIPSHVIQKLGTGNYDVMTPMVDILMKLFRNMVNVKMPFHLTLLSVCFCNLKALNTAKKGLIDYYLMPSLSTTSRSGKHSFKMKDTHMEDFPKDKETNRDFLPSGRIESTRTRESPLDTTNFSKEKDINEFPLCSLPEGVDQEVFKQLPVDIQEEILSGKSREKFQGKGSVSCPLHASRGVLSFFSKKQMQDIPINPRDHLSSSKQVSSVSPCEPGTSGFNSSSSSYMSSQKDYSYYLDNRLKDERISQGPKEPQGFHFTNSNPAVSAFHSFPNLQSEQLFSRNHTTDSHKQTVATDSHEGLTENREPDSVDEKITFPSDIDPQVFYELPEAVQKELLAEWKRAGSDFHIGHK
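Fluorescent replication assay read twice, at 0 min and 10 min after adding 50 nM (final) substrate. Enzyme (10 nM) and compounds were first incubated 15 min at room temperature; enzyme-free buffer wells were negative controls.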
HEK293 tox: counter-screen for GALK inhibitors: HEK293 cell cytotoxicity; AID 2547; HEK-293 viability, ATP luminescence (CellTiter-Glo), 24/48 h; Potency, µM (highest dose often 46.1 µM), for inactives: top-dose activity change, negative = cytotoxicity, usual class: inhibitors; shares compounds with Pol eta inh-1; hit rate 10% among 170; further: on the % scale 0 is the no-effect control and ±100 the full control effect
Pol kappa inh-2: Pol kappa (human) inhibition, cherry-pick confirmation; shares compounds with Pol eta inh-1; purified Pol-kappa, fluorescent strand-displacement substrate; Potency, µM, actives largely listed as inhibitors; hit rate 76% among 920; AID 720501
Pol eta inh-2: confirmation of human DNA polymerase eta inhibitors; shares compounds with Pol eta inh-1; Pol eta primer extension, TAMRA/BHQ fluorescence, 10 min; Potency, µM, hits mostly inhibitors; hit rate 64% among 2,600; AID 720502
Active calls of the source: *; ? = inconclusive; / = not tested or not shown; [ ] = remark or other dose. This is a sample that favours compounds with a hit; in the whole collection about 2.4% have one here. The call rests on the fitted dose curve; in most records, active means well fitted curve in the direction sought with a large enough effect; inconclusive means small, poorly fitted or top-dose-only effect, or another doubt; inactive means no such curve, though single readings can be large; an effect the other way counts as inactive or inconclusive. Potency means the concentration at half of the fitted maximal effect.

SMILES	Pol kappa inh-1	POLB inh	FEN1 inhibitor	WRN inhibitor	Pol eta inh-1	Pol iota inh	Pol eta inh-2	others
CC(=O)N1c2ccc(S(=O)(=O)N(C)CC(=O)N(Cc3ccccc3)C(C)C)cc2CC1C (stereo not drawn)	2%	70%	-7%	/	-13%	23%	/
CC(=O)Nc1sc2c(c1-c1nc3ccccc3s1)CCSC2	/	/	/	/	/	/	76*
C=CCc1ccccc1OCCSc1nc(-c2ccc(C(C)(C)C)cc2)nc2cc(=O)[nH]n12	-32%	40µM*	?	/	?	?	76*
Cc1occc1C(=O)Nc1cccc(/C=C/C(=O)O)c1	?	/	6%	?	18µM*	?	27*
O=C(CN1C(=O)S/C(=C\c2cccn2-c2ccc(C(=O)O)cc2)C1=O)Nc1ccc(F)cc1	/	/	/	/	/	/	30*
COc1cccc(Nc2nn3c(=O)c4ccccc4nc3s2)c1	14%	/	?	/	50µM*	-18%	?
COc1cc(/C=C2\C(=N)N3N=C(S(C)(=O)=O)SC3=NC2=O)ccc1OCCOc1ccc(C)cc1	3%[60.1 µM]	-29%	12%	-33%[11.6 µM]	?	?	?	Pol kappa inh-2=27*
N#CCNC(=O)c1nn2c(C(F)(F)F)cc(-c3ccccc3)nc2c1Br	-7%	15%	10%	3%	-22%	163%	/
COc1ccc2c([N+](=O)[O-])c(N3CCOCC3)[nH]c2c1	/	/	/	-7%	-7%	/	/
Cc1ccc2nc(SCC(=O)NCc3ccco3)c(C#N)cc2c1	-5%	?	9%	-13%	?	-6%	/
O=C(O)c1cccc(COc2ccc3c(c2)CCC3)c1	?	22µM*	-11%	1%[11.6 µM]	40µM*	?	48*
COc1cc(C(=O)O[C@@H]2CC3CC[C@]2(C)C3(C)C)ccc1O	-3%[60.1 µM]	/	/	/	/	/	/
O=C(O)/C=C/c1ccc(S(=O)(=O)Nc2ccc(C(=O)NCC(=O)O)cc2)cc1	?	-16%	6%	-2%[11.6 µM]	18µM*	?	?
Cc1nonc1NC(=O)CSc1nc2ccccc2[nH]1	-5%	?	10%	-29%	?	?	/
COC(=O)c1cc(Cl)ccc1NC(=O)CSc1ncc(S(=O)(=O)c2ccc(Br)cc2)c(=O)[nH]1	?	45µM*	?	/	89µM*	?	?	Pol kappa inh-2=42*
O=C(O)c1ccccc1C1=Nc2ccc(O)cc2Oc2cc(O)ccc21	-20%	50µM*	-18%	?	?	40µM*	/	Pol kappa inh-2=?
O=C(O)c1ccc(-n2[nH]c3c(c2=O)CCCC3)cc1	?	28µM*	13%	-5%[57.1 µM]	35µM*	?	?	Pol kappa inh-2=24*
COc1cccc(NS(=O)(=O)c2ccc3[nH]cc(C(=O)NCCc4ccc(C)cc4)c(=O)c3c2)c1	-11%[60.1 µM]	?	8%	/	?	?	/
O=C1NC(=S)N/C1=C/c1cc2c(cc1[N+](=O)[O-])OCO2	?	-1%	-32%	13%	?	-10%	85*
COc1cccc2c1Oc1ncccc1N(C(=O)CCC(=O)NCc1ccc(F)cc1)C2	-12%	-10%	20%	2%	-5%	-14%	/
CC(CNC(=O)c1cccnc1)NC(=O)c1cccnc1 (stereo not drawn)	-2%[19.4 µM]	/	/	/	/	/	/
Cc1cc2c(cc1S(=O)(=O)N(CCO)Cc1ccccc1)OCC(=O)N2	-1%[60.1 µM]	-16%	-6%	/	-9%	23%	/
CS(=O)(=O)C1=NSC2=NC(=O)/C(=C\c3cccn3-c3ccc(Cl)cc3)C(=N)N21	-40%	22µM*	-18%	-27%[57.1 µM]	22µM*	?	?
[O-][N+]12CCCc3cccc(c31)CCC2	-41%	/	?	/	/	?	/
COc1ccc(C(=O)CSc2cc(C)[nH]c(=O)n2)cc1	79µM*	5.6µM*	-12%	-3%[11.6 µM]	20µM*	?	?
SMILES	Pol kappa inh-1	POLB inh	FEN1 inhibitor	WRN inhibitor	Pol eta inh-1	Pol iota inh	Pol eta inh-2	others
CC1(C)CC(=O)C2=C(C1)NC(Nc1nc3ccccc3o1)=NC2c1cccc(Cl)c1 (stereo not drawn)	/	/	/	/	/	/	/	HEK293 tox=?
CCOC(=O)c1[nH]c(C)c(CCC(=O)NCc2ccc(N(C)C)cc2)c1C	-1%[60.1 µM]	10%	12%	/	-12%	15%	/
CC1CCCCN1C(=O)CSc1nc2ccccc2nc1Cc1ccccc1 (stereo not drawn)	-2%[60.1 µM]	7%	-26%	/	12%	-4%	/
CC(=O)c1ccc(S(=O)(=O)N(CCCO)Cc2cc3cc(C)ccc3[nH]c2=O)cc1	-26%	40µM*	-12%	-11%	50µM*	?	60*
Cc1ccc(C2C(/C=C3/SC(=S)NC3=O)=C(c3cccs3)Oc3ccccc32)cc1 (stereo not drawn)	?	32µM*	?	79µM*	71µM*	?	?	Pol kappa inh-2=?
O=C(COC(=O)c1n[nH]c2ccccc12)NC(=O)NC1CCCC1	-1%	15%	4%	-13%	4%	-2%	/
COc1cc(/C=N/Nc2ccccc2)ccc1O	-9%	-16%	9%	8%	-11%	?	/
CCC1(c2ccc(O)cc2)NC(=O)NC1=O (stereo not drawn)	12%[60.1 µM]	/	/	/	/	/	/
O=C(N/N=C/C=C/c1cccc([N+](=O)[O-])c1)C(O)c1ccccc1 (stereo not drawn)	-21%	38%	7%	-18%	2%	-13%	/
CC(c1ccccc1)N1C(=O)c2ccc(C(=O)Nc3ccc(Br)cc3C(=O)O)cc2C1=O (stereo not drawn)	-8%	14%	-32%	-15%[11.6 µM]	50µM*	-13%	76*
CC1CCC(NC(=O)COC(=O)c2ccc3ncsc3c2)CC1 (stereo not drawn)	-1%	/	11%	13%	-3%	?	/
CC(=O)Nc1c(O)nc(SCC(=O)Nc2nnc(SCc3ccccc3)s2)[nH]c1=O	?	-24%	?	-4%[11.6 µM]	35µM*	25µM*	?
